Results as given in the supplement of paper PMC12632987.

B1: usp_38_diff_out_13_93_73 (protein)
chain: DPAEELRREAEELIEELRRRTDELVARLEAGEITIEEALARFSELMDEAAERLRELIARAEALGLEALAREIRRRVLEAMVEATERLGAALERAAEREAA
B2: usp_38_diff_out_13_93_74 (protein)
chain: DLEARVEALLAAQEAEADALAAELAARAAAGEITVEEILERSSALADRIAEETRRAVAELEAAGEAALARRLRERTAEILLRLTERVGAILEELAAREAA
B3: usp_38_diff_out_13_93_76 (protein)
chain: TLEEKAEALLAEIRKRAEELLKELKKLAEEGKITIEEVLERSSKLFDEIAERTRAMVAELRAAGKEALAERVEKEVNEIILKATEGVGKILEFLAEKEAA
B4: usp_38_diff_out_14_2_116 (protein)
chain: AVEEIKAATDATLATLAAATAALAELKKRVEADPSLAEEARAEAFAAWDAAADAVGALNRLMEANREHRAERKEATAKINAALTTLTAALTETLEAAAAA
B5: usp_38_diff_out_14_2_114 (protein)
chain: GEAEIKAATAETLAVLEEAIKKLKELTERVKADPSKAEEARKEAFEAWDKAADAVGALRKLMEAHREHRAEIKEATAKVNEAITKLTEALTETLELAAEA
B6: usp_38_diff_out_14_2_110 (protein)
chain: AEEKLKKATKETLATLKEAIKLAKELKKEVKKDPSKKEEARKKLFEAHDKAADAVGKLAKLIEENKELRELNKKATKEVDKAITEYTKAALEALEEIEKA
B7: usp_38_diff_out_14_2_79 (protein)
chain: MEEKAKEVLKKLEEKTKEVKKVTEELEKALSGSKEEIEKAVEKAFKVLDEAGKVSAEAEEVRRENPKFRAEFKKAFKELDKELSKLSKAILEALEKIAEL
B8: usp_38_diff_out_13_93_70 (protein)
chain: SAEEKIKKLIEETKEKAKKKLEEMEEKVEAGELDVEEVLEEYSELMKYIVETHNEIEKLAKENGLEELLKEANKEFNELINETTEKVTEMLEKVAERQLA
B9: usp_38_diff_out_13_93_77 (protein)
chain: SLEEKAKALLAEIEARAKALLEELEELAERGEITIEEVLERSSALFDEIAAETRAMVAELEAAGKKALAEELKKKVNEIILDATEGIGKILERLAEREAA
B10: usp_38_diff_out_14_2_119 (protein)
chain: AKAEIAKATAATLATLAAAIKKAKELTKKVKADPSLKEKARAELDKAWDAAGDAVGALNTLLLANKDLKAENKKATAATNAAITELTKTYTEALEAIEEA
B11: usp_38_diff_out_14_2_109 (protein)
chain: KEEELKKKKEETLKKLDEAIKKAKELKEEVKKDPSKKEEAFKELFEKHDEAADAVGELNKLILENKELRELNKEVTEEVNKKITEYTEAVLEALEEIAEA
B12: usp_38_diff_out_14_2_111 (protein)
chain: AKEELEKATKETLEVLKEATKLAKELKEEVKKDPSKAEEARKKLFEAHDKAGDAVGELNKLILENKELRELNKKATEEVNKAITEYTKATLEALETIAEA
B13: usp_38_diff_out_14_2_102 (protein)
chain: AEAEIEKATEETLAVLEEAIKKFEELEKEVEEDPSKAEEAFERILEEWDRAADAVGALARLLEAHPEVRETRKKAVAEVNEALTRLTEKATRALEKAAEA
B14: usp_38_diff_out_14_2_115 (protein)
chain: AVEELKKKTEETLKVLDEAIKKLKELTERVKKDPSTAEEAVKEAFKAWDKAADAVGELNKLILANREHRAENKEATKKVNEKITELTKALTEALTLAAEA
B15: usp_38_diff_out_14_2_120 (protein)
chain: AVEEIKKATDDTLAKLDAAIAAAKALTAQVKADPSLKEQARAALNAAWDAAGDAVGALNKLLEANKEEKATNKEATAKTNAAITELTAAVLDALTTIEEA
B16: usp_38_diff_out_14_2_117 (protein)
chain: GEEEIKKATEETLKVLKEAIKKLKELKKRVEEDPSKAAEATEEAFRAWDKAADAVGALNKLLEAHKEHREENKKATKEVNKAITELTEALTELLTAAAEA
B17: usp_38_diff_out_13_93_75 (protein)
chain: SLEDEAAALLAEIRAEAEALAAELEALAEAGKITIEEVLERTSALVDRIAERTRAMVARLRAAGLEALARRLEEEVNRILLDLTERVGRILERLAEREAA
B18: usp_38_diff_out_14_2_112 (protein)
chain: AKEELEKKKEETLKTLEEAIKKAKELKKEVEKDPSKKEEAFKELRKKHDEAADKVGELNKLILENKELRELNKKVTEEVNEKIKEYTEAVLEALEKIAEA
B19: usp_38_diff_out_14_2_118 (protein)
chain: GEEELKEKKKATLATLDDAIAKAKALEAAVKADPSIAEQARAELRKAWDAAADAVGELERLIREHPEHRELNKEAIKEVNEKLTELTEALLAALQTIAEA
B20: usp_38_diff_out_14_2_121 (protein)
chain: AKEELEKATKKALETLDKALEEAKRLKEEVKKDPSKAEEAFKRLREAWDKAADAVGELNKLMLEHKEEKETIKEATEKVNKKITELTKATLEALEEAAKA
B21: usp_38_diff_out_14_2_101 (protein)
chain: AEEEIKKKKEETLKKLEEGIERLKKLKEEVKKDPSLAEKARKEAFEIHDEVADKVGELHKLILKNPELKELNKKAIKEVNEKLTEFTEALLEALEEAAAA
B22: usp_38_diff_out_14_2_104 (protein)
chain: AKATIEAATAAALKAIDDGKKRLEELTKKVKEDPSKAEEAREEILAVWDEVGDAVGALAATLRANPAERATNKAATAEVNKALTEFTKKALEALEVAEEA
B23: usp_38_diff_out_13_93_71 (protein)
chain: STEEEIERLVEEAEERARRELEEMREEVEAGKLNVEEVLERSSELFRWLVEKYNEIKKLAKEAGLEELLKEAEERFNELINKATEEVTEMLEKVAERELA
B24: usp_38_diff_out_14_2_122 (protein)
chain: AEAELEAAAAATKATLEDAIKRVKELLEEVKKDPSKAEEALKELRRLWDEAADAVGALARLMEAHRELRALRKRITAEVNALITEFTEAVLELLEEIAEA
B25: usp_38_diff_out_14_2_107 (protein)
chain: AKEEIKKKTEETLKALDEAIKAAKKLKEEVKKDPSLAEKARKELFKLWDEVGDKVGELAKLLEENKEERETNKEAVEKVNEALTKFTKAVLEALEEIEKA
B26: usp_38_diff_out_14_2_105 (protein)
chain: GEEEIKKATDKTLKKLEEATKKFKELKEKVKKDPSLAEEARKEAFKAWDEAGDAVGALAKLIEENKEHRATNKEATEKVNKALTEYTKAVLELLEEIAEA
B27: usp_38_diff_out_14_2_106 (protein)
chain: GEEEIKKATEETLKAIKEAIEKAKELKEKVKKDPSLAEEARKELFEAHDKVGDKVGALAKLIEEHKEYRETNKKAVKEVNEALKEYTEAVLELLEEIAEA
B28: usp_38_diff_out_14_2_113 (protein)
chain: AEEELKKAAEKTLKVLDEAIKNLKALKKKVEADPSKAEEATKEAFAAWDKAADAVGELNKLIEANREHRAERKEVTEKVNKKITELTDALTELLTAAAEA
B29: usp_38_diff_out_14_2_100 (protein)
chain: GEEELKAATDATLKTLDAAIKEAKELKKEVEEDPSKAEEARKRLFEAWDKAADAVGALAKLMEEHKELRELNKEAVEKVNKRITELTKVALEALELAAKA
B30: usp_38_diff_out_14_2_78 (protein)
chain: MEEKVKKLKEEIEKLLEEAKKLLEEAKKLLKEGDELAEEVLEKLDKAFDKLGELAKLLRELRELDPSQRAFVKEMTKKANELIDELTELRTEALLILAER
B31: usp_38_diff_out_13_93_72 (protein)
chain: SAEEEIEKILKEVEEEAEKELEELEKEVAAGRLTVEEVLRRAGELFSYIVKKHQEIEKIAKENGLEALLKEATEKVNELINKVTERVTAMLERVAARQLA
B32: usp_38_diff_out_14_2_108 (protein)
chain: AADKIKAATDATLAALEAAIAKAKELKERVKKDPSLAEEARKELFEAWDAVGDKVGALAKLLEENKAERATNKKATAEVNKALTEYTKAVLEALEEIAKA

Biological target: T1, USP38, Q8NB14
T1 chain: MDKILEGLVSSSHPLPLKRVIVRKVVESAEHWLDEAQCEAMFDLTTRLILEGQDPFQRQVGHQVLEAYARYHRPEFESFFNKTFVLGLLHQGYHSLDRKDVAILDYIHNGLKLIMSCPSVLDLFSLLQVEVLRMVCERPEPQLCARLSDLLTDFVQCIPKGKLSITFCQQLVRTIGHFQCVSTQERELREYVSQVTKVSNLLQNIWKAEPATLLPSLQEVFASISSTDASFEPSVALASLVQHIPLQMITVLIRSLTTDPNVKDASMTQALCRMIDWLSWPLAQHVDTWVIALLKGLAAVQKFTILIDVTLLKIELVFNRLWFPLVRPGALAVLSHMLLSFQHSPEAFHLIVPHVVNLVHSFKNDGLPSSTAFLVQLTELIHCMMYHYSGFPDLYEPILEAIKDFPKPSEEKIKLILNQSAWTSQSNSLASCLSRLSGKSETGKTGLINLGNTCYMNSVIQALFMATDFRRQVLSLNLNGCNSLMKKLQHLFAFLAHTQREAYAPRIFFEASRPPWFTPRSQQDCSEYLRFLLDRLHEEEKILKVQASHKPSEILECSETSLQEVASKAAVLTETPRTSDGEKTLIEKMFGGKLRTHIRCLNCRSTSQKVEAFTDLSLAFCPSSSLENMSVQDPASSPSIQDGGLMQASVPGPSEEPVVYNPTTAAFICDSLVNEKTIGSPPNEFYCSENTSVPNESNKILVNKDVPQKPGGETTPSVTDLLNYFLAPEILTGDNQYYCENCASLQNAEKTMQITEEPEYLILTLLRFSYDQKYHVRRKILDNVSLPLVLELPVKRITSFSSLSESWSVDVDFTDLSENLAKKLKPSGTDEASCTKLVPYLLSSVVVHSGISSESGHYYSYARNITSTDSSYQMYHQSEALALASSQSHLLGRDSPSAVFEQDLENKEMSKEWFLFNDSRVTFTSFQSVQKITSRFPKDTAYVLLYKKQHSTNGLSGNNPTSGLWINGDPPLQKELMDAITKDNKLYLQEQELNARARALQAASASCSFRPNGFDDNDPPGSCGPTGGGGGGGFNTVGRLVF
Assay: median log2 fold change of GCK-ALFA target abundance (FLAG IP / Myc IP barcode read proportion) (log2 ratio); each designed protein is fused to an ALFA-tag nanobody in HEK293 cells to bring the named protein to FLAG-tagged glucokinase (GCK); Myc marks an untargeted standard; higher = target protein stabilised (more abundant)
Details: target protein: 3xFLAG-MCP-GCK-ALFA reporter; HEK293 landing pad (RPLP)
Outline: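 Binders fused to an ALFA nanobody were recombined as a library into HEK293 landing-pad cells, which were induced with 2 μg mL^−1 doxycycline and then transfected to express a FLAG-tagged target and a Myc-tagged standard. After 48 h, circular RNA barcodes recovered by anti-FLAG and anti-Myc immunoprecipitation of lysates were reverse transcribed, amplified and sequenced. Each binder's target abundance is the median log2 ratio of FLAG to Myc barcode read proportions, from barcodes present at ≥10^−7 in both replicates, binders carrying ≥3 barcodes per replicate, a 10^−6 pseudocount and pooled replicates.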

Binder	median log2 fold change
B1	-0.395
B2	0.136
B3	0.124
B4	-0.132
B5	-0.239
B6	-0.599
B7	-0.624
B8	-0.785
B9	-0.0527
B10	-0.186
B11	-0.1
B12	-0.197
B13	-0.0129
B14	-0.246
B15	-0.172
B16	-0.0949

Binder	median log2 fold change
B17	0.213
B18	0.0138
B19	-0.0211
B20	-0.64
B21	0.0029
B22	0.0445
B23	-0.429
B24	-0.56
B25	-0.442
B26	-0.792
B27	-0.23
B28	-0.258
B29	-0.611
B30	0.219
B31	-0.469
B32	-0.78
